# According to PubChem BioAssay:
# Unmarked numbers belong to inactive results. Active and inactive are the calls of the source. Unless noted, no stated cut-off is given here; in the data, active means inhibition above about 42%; inactive means the rest.
# How the values were obtained:
# [1] = StAR promoter reporter inhibitors, counter-screen for LRH-1 inverse agonist project, cell-based, luminescence, high throughput (AID 651611; in the data active means inhibition above about 28%); conditions: StAR promoter luciferase reporter counterscreen, at 3.6 µM, active compounds read high
# [2] = target: Nuclear receptor subfamily 5 group A member 2 (Homo sapiens) (UniProt O00482); assay: LRH-1 (NR5A2) inverse agonists, retest, confirmation, cell-based, luminescence (AID 651613); conditions: cell-based LRH-1 luciferase reporter, inverse agonism; at 3.6 µM; active compounds read high;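 further: HEK293T cells co-transfected with LRH-1 and StAR promoter luciferase reporter; 0% = vehicle wells and 100% = parental cells lacking receptor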
# [3] = target: Steroidogenic factor 1 (Homo sapiens) (UniProt Q13285); assay: SF1 (NR5A1) inverse agonists, counter-screen for LRH-1 inverse agonist project, cell-based, luminescence, high throughput (AID 651614; in the data active means inhibition above about 44%;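 further: cells cotransfected with StAR promoter reporter and SF1 expression vector; 0% = vehicle on cells with receptor and 100% = vehicle on cells lacking receptor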); conditions: cell-based SF1 luciferase reporter, at 3.6 µM, active compounds read high
# [4] = VP16 transactivation reporter inhibitors, counter-screen for LRH-1 inverse agonist project, cell-based, luminescence, high throughput (AID 651615; in the data active means inhibition above about 33%); conditions: Gal4-VP16 luciferase reporter cells, at 3.6 µM, active compounds read high
# Sequence of Nuclear receptor subfamily 5 group A member 2 (Homo sapiens) (O00482 whole entry, looked up): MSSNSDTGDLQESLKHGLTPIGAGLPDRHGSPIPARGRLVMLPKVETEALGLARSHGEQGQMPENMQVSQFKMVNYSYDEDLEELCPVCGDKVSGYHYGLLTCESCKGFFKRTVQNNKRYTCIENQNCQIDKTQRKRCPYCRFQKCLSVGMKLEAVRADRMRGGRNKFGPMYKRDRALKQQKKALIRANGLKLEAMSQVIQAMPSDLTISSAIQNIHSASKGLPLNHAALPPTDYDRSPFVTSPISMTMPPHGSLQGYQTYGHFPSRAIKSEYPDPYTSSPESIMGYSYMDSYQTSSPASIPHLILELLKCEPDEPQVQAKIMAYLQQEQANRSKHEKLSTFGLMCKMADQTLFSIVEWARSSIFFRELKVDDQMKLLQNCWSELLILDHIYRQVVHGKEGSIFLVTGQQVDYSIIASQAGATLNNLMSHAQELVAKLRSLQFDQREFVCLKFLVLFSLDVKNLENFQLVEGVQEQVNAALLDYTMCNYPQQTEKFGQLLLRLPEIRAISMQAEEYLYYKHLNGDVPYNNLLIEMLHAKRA
# Sequence of Steroidogenic factor 1 (Homo sapiens) (Q13285 whole entry, looked up, the tested form may be a part): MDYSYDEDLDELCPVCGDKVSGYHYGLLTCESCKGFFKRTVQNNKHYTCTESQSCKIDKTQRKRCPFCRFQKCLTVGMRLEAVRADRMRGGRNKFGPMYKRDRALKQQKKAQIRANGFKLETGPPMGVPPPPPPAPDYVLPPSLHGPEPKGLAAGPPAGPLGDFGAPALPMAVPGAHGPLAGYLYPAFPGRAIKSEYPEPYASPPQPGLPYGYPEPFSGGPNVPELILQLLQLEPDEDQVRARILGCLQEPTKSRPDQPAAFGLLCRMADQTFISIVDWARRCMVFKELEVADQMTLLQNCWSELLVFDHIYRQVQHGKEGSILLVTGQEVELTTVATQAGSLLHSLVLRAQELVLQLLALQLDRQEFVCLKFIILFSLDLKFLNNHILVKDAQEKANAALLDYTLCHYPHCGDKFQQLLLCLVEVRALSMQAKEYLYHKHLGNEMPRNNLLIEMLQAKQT
SMILES,inhibition [1],inhibition [2],inhibition [3],inhibition [4]
Cc1ccc(NC(=O)Cc2nnc(SCC(=O)Nc3ccc(N4CCOCC4)cc3)n2C)cc1,6.95%,59.7% (active),51.9% (active),12%
Cc1c(NC(=O)C(C)OC(=O)c2ccc([N+](=O)[O-])s2)c(=O)n(-c2ccccc2)n1C (centres undefined),20%,23.3%,19.4%,-10.5%
CN(C)S(=O)(=O)c1cccc(CSCc2cccc(S(=O)(=O)N(C)C)c2)c1,7.72%,59% (active),38.9%,46.1% (active)
COc1cc2c(cc1OC)CN(C(=O)CN1CCN(S(=O)(=O)c3ccc(C)c(C)c3)CC1)CC2,19.9%,49.3% (active),45% (active),16.1%
Cc1ccccc1NC(=S)NCc1ccc2[nH]c3c(c2c1)CCCC3,-0.36%,17.9%,28.9%,9.36%
O=C(Nc1cc(Cl)ccc1-n1cncn1)c1ccc([N+](=O)[O-])o1,27%,61.9% (active),61.8% (active),-24.7%
